Here are results for 21 compounds from PubChem BioAssay (NCI).

Assay [1] in a line: NCI Yeast Anticancer Drug Screen. Data for the rad50 strain (AID 155).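 Note: 0% = growth of vehicle-only cultures of the same strain.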 The conditions noted are these: S. cerevisiae rad50 strain growth inhibition; at 50.0 µM; active compounds read high. The essentials: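 Growth of the mutant yeast was measured after compound exposure and referenced to vehicle-treated cultures.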
Assay [2] in a line: NCI Yeast Anticancer Drug Screen. Data for the mec2-1 strain (AID 157). The conditions noted are these: S. cerevisiae mec2-1 strain, at 50.0 µM, active compounds read high. The essentials: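 Test agents were screened against the mec2-1 yeast strain, with defined DNA repair or cell cycle alteration. Growth was scored as inhibition against vehicle-only controls.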
Assay [3] is described as follows: NCI Yeast Anticancer Drug Screen. Data for the sgs1 mgt1 strain (AID 161).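 Note: 0% = growth of cultures given vehicle only.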 The conditions noted are these: S. cerevisiae sgs1 mgt1 strain, at 50.0 µM, active compounds read high. The essentials: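 Mutant yeast exposed to compound; growth scored against vehicle-only wells.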
The nature of assay [4]: NCI Yeast Anticancer Drug Screen. Data for the cln2 rad14 strain (AID 165).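 Note: 0% = growth equal to vehicle treated cultures.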 As to conditions: S. cerevisiae cln2 rad14 strain, at 50.0 µM, active compounds read high. The essentials: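 Growth of compound-exposed yeast (cln2 rad14 genotype) measured and expressed as inhibition relative to vehicle.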
Assay [5] in a line: NCI Yeast Anticancer Drug Screen. Data for the bub3 strain (AID 167). The conditions noted are these: S. cerevisiae bub3 mutant strain, at 50.0 µM, active compounds read high. A digest of the protocol:
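Whole-cell yeast assay. The mutant strain was incubated with compounds, and growth inhibition was determined by comparison with vehicle-treated cells.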

The nature of assay [6]: NCI Yeast Anticancer Drug Screen. Data for the mlh1 rad18 strain (AID 175). As to conditions: S. cerevisiae mlh1 rad18 strain growth inhibition; at 50.0 µM; active compounds read high. A digest of the protocol:
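In this whole-cell yeast screen, a strain with altered DNA damage repair is challenged with compound, and its growth is measured against matched vehicle-treated controls.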

About 79,000 compounds went through this panel and 15% of them were active in at least one assay; those are over-represented in the sample as a whole. Unmarked numbers belong to inactive results. Calls of active or inactive are those of the source. Cut-off read from the data, not from the text of the source: active = growth inhibition above about 70%; inactive = the rest.

For the compound `Cc1ccc(N(CN2C(=O)CCC2=O)CS(=O)(=O)c2ccc(C)cc2)cc1`, the growth inhibition in assay [1] is -1.85%; in assay [2] it was -8.6%; in assay [3], -9.15%; in assay [4] it was 21.4%; in assay [5], -5.65%; in assay [6] it was 0.8%.
With `O=C([O-])C[n+]1ccccc1/C=C/c1ccccc1`, the growth inhibition was -19.2% in assay [1]; 1.8% in assay [2]; -23.1% in assay [3]; -15.2% in assay [4]; -7.75% in assay [5]; -23.9% in assay [6].
Regarding `Cc1csc2nc(-c3ccccc3)[nH]c(=S)c12`, the growth inhibition in assay [1] is 5.5%; in assay [2], 6.4%; in assay [3] it was 10.9%; in assay [4] it was -22.8%; in assay [5], -4.8%; in assay [6] it was 6.75%.
With `COCCNC(c1ccccc1)C(O)c1ccccc1` (stereo unspecified), the growth inhibition in assay [1] was 6.4%; in assay [2], -15.6%; in assay [3] it was -5.15%; in assay [4], -33%; in assay [5], 7.5%; in assay [6], -7.85%.
As to `CCOC(=O)/C=C/C(=O)[O-].CCOC(=O)/C=C/C(=O)[O-].NC1CCCCC1N.[Pt+4]`, the growth inhibition in assay [1] was 19.2%; in assay [2] it was 25.9%; in assay [3], 19.4%; in assay [4], -2.1%; in assay [5], 20.1%; in assay [6], 10.2%.
In the case of `C(=C/c1nnc2ncccn12)/c1ccccc1`, the growth inhibition in assay [1] is -13.8%; in assay [2], -4.85%; in assay [3], -1.5%; in assay [4], -15.7%; in assay [5] it was 0.05%; in assay [6], -5.4%.
Take `Cc1ccnc2ccccc12`: the growth inhibition in assay [1] is 0.15%; in assay [2] it was 1.55%; in assay [3], -1.6%; in assay [4] it was -3.2%; in assay [5] it was -2.15%; in assay [6], -11.4%.
Turning to `c1ccc2c(-c3nn[nH]n3)nccc2c1`, the growth inhibition in assay [1] was 11.6%; in assay [2], -16.2%; in assay [3], -6.5%; in assay [4], -16.9%; in assay [5], -19.9%; in assay [6], -10.9%.
`OCc1ccc2[n+](c1)CCC1c3ccccc3NC21` (stereo unspecified): the growth inhibition was -8.35% in assay [1]; -8.75% in assay [2]; -18.6% in assay [3]; -8.4% in assay [4]; -26.3% in assay [5]; -6.45% in assay [6].
Regarding `CC(=S)NC(O)C(=O)c1ccccc1` (stereo unspecified), the growth inhibition in assay [1] is 9.85%; in assay [2], 12.8%; in assay [3], 45%; in assay [4], 8.6%; in assay [5] it was 45.2%; in assay [6], 6.45%.
On to `c1ccc2c(c1)C[N+]1(CCCCCC1)C2`, for which the growth inhibition was 7% in assay [1]; 6.05% in assay [2]; 11% in assay [3]; -10.3% in assay [4]; 1.05% in assay [5]; 10.7% in assay [6].
`COC(=O)C1C(=O)C2OC1C1OC(C)(C)OC21` (stereo unspecified): the growth inhibition is 7.75% in assay [1]; -12.1% in assay [2]; -12.1% in assay [3]; -52.4% in assay [4]; 1.7% in assay [5]; -0.95% in assay [6].
Take `CN(C)CCNC(=O)c1ccc(Cl)c2cc3ccccc3nc12`: the growth inhibition was 83.3% (active) in assay [1]; 66.3% in assay [2]; 58% in assay [3]; 50.7% in assay [4]; 15.7% in assay [5]; 85.8% (active) in assay [6].
Consider `O=C1NC(=O)C2(CCC(O)C2)c2cc[n+]([O-])cc21` (stereo unspecified), for which the growth inhibition in assay [1] is -8.55%; in assay [2], -41.4%; in assay [3] it was -13.6%; in assay [4], 8.25%; in assay [5], -25.6%; in assay [6], -83.8%.
Turning to `CCCC1=NC(C(F)(F)F)(C(F)(F)F)N=C(N2CCOCC2)O1`, the growth inhibition in assay [1] is 0.95%; in assay [2] it was 7.25%; in assay [3], -2.3%; in assay [4], 4.55%; in assay [5] it was 27.1%; in assay [6], 1.45%.
`O=c1oc2ccc(Cl)cc2n1CN1CCOCC1`: the growth inhibition in assay [1] is 1.9%; in assay [2], -26.9%; in assay [3] it was 1.95%; in assay [4] it was 12.8%; in assay [5], -34.2%; in assay [6], 5.55%.
On to `CCC(C)C(C)(O)CC` (stereo unspecified), for which the growth inhibition in assay [1] was -2.6%; in assay [2], -28.9%; in assay [3], -21.8%; in assay [4], 4.1%; in assay [5] it was -8.8%; in assay [6] it was -4.8%.
On to `Cc1ncn(-c2ccccc2)c(=O)c1N=Cc1ccccc1`, for which the growth inhibition in assay [1] is -13.7%; in assay [2], -17.1%; in assay [3] it was -32.2%; in assay [4], -8.85%; in assay [5], -19.7%; in assay [6], -10.3%.
Consider `NC(=O)C(=CN1C(=O)/C(=C/c2ccccc2O)SC1=S)C(N)=O`, for which the growth inhibition in assay [1] was -21.6%; in assay [2] it was 2.9%; in assay [3] it was 10.9%; in assay [4], 28.4%; in assay [5], -4.85%; in assay [6], -24.1%.
As for `CN(C)CCN=C1Nc2ccccc2C(=O)N2CSCC12` (stereo unspecified), the growth inhibition in assay [1] is -3.25%; in assay [2], -1.95%; in assay [3], -8.7%; in assay [4] it was -1.25%; in assay [5], -15.3%; in assay [6] it was 17.3%.
For `O=C(c1ccccc1)c1cccs1`, the growth inhibition is -19.3% in assay [1]; -1.9% in assay [2]; -12.7% in assay [3]; -45.6% in assay [4]; -14.5% in assay [5]; -17.9% in assay [6].
